More than one record can exist for a structure, and the calls need not agree. The source made the active and inactive calls. How the source made its calls: active means hit-call score of the fitted dose curve at least 0.9, where 1 is the maximum; inactive means score below 0.9.

Transcriptional activator Myb (Homo sapiens), sequence (P10242 whole entry, looked up): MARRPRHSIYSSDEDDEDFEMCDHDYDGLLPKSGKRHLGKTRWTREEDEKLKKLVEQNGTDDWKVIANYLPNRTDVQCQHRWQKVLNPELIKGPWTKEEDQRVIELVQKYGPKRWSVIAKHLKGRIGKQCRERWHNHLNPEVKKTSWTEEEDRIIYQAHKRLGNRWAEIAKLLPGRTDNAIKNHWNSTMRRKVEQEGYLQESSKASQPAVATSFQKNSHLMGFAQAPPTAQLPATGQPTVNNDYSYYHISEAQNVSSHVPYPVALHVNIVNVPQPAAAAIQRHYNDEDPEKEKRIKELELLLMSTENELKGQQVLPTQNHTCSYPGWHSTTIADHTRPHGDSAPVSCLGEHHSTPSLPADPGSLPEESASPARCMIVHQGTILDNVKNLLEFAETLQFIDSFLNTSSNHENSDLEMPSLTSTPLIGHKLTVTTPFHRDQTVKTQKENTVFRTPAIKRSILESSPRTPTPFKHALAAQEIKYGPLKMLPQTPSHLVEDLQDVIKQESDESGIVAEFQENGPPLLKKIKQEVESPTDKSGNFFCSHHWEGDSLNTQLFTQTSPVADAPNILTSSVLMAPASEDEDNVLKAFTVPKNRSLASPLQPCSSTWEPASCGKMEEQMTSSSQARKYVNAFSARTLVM

The target in this test is Transcriptional activator Myb (Homo sapiens) (UniProt P10242). As to the kind of experiment: ATG_Myb_CIS: Attagene CIS-FACTORIAL HepG2 Assay for human Myeloblastosis (Myb) Proto-Oncogene Transcription Factor (AID 2282986). Conditions: HepG2 Attagene CIS-FACTORIAL Myb reporter transcription; actives raise or lower the signal. On the procedure:
ATG_CIS is a cell-based, multiplexed-readout assay that uses HepG2, a human liver cell line, with measurements taken at 24 hours after chemical dosing in a 24-well plate.ATG_Myb_CIS is one of 52 assay component(s) measured or calculated from the ATG_CIS assay. It is designed to make measurements of mRNA induction, a form of inducible reporter, as detected with fluorescence intensity signals by Reverse transcription polymerase chain reaction (RT-PCR) and Capillary electrophoresis technology.Data from the assay component ATG_Myb_CIS was analyzed into 1 assay endpoint. This assay endpoint, ATG_Myb_CIS, was analyzed with bidirectional fitting relative to DMSO as the negative control and baseline of activity. Using a type of inducible reporter, measures of mRNA for gain or loss-of-signal activity can be used to understand the reporter gene at the transcription factor-level as they relate to the gene MYB. Furthermore, this assay endpoint can be referred to as a primary readout, because this assay has produced multiple assay endpoints where this one serves a reporter gene function. To generalize the intended target to other relatable targets, this assay endpoint is annotated to the dna binding intended target family, where the subfamily is MYB proteins.
Human liver HepG2 cells are transiently transfected with multiple reporter transcription units (MRTUs) in 6-well plates using FuGene 6 reagent (Roche; 3 ml FuGene/1 mg DNA). The MRTU constructs are regulated by a cis-regulating element (promoter). […] A major difference between the CIS and TRANS system is that in CIS activities of endogenous TFs are measured, whereas the TRANS assay evaluates changes in activities of exogenous, chimeric NR-Gal4 proteins. […] At the end of 24 hour incubation, total RNA was isolated using TriZol reagent (Invitrogen). The isolated RNA is then reverse-transcribed using oligo(dT) primer and Mo-MLV reverse transcriptase (Invitrogen) with DNAse I (Ambion) treatment for 30 min. The one-tenth of the produced cDNA was amplified by PCR using Taq DNA polymerase (Invitrogen) and two reporter sequence-specific primers. The PCR products were fluorescently labeled by primer extension with 6-arboxyfluorescein (6-FAM) 5'-labeled reporter sequence-specific primer (2 min at 95 C, 20 s at 68 C and 10 min at 72 C) and these products were digested with 5U of HpaI (New England Biolabs) for 2h at 37 C. The fragments were purified using Qiaquick PCR columns (Qiagen), analyzed on an ABI 3130xL genetic analyzer (Applied Biosystems) with peak positions identified by using a set of X-rhodamine (ROX)-labeled MapMarker1000 molecular weight standards (BioVentures). The raw capillary electrophoresis data was processed using Attagraph software (Attagene).
Regarding `O=C(O)CCCOc1ccc(Cl)cc1Cl`, the result was inactive. `CN1CSC(=S)N(C)C1`: the outcome was inactive. As to `CCN(CC)C(=O)SCc1ccc(Cl)cc1`, the call was inactive. Same read-out and setting: to `CC1(C)C(C=C(Cl)Cl)C1C(=O)OC(C#N)c1ccc(F)c(Oc2ccccc2)c1` (stereo not given) belongs “inactive”. The same measure, in the same setting: for `C[C@H]1[C@H](c2ccc(Cl)cc2)SC(=O)N1C(=O)NC1CCCCC1` the value was “inactive”; for `CNC(=O)Oc1cccc(N=CN(C)C)c1`, “inactive”; for `CCCN(CCOc1c(Cl)cc(Cl)cc1Cl)C(=O)n1ccnc1`, “inactive”. Take `O=C(NC(=O)c1c(F)cccc1F)Nc1ccc(OC(F)(F)C(F)OC(F)(F)F)c(Cl)c1` (stereo not given): the outcome was inactive. For `CC[C@H](C)[C@H]1O[C@]2(C=C[C@@H]1C)C[C@@H]1C[C@@H](C/C=C(\C)[C@@H](O[C@H]3C[C@H](OC)[C@@H](O[C@H]4C[C@H](OC)[C@@H](O)[C@H](C)O4)[C@H](C)O3)[C@@H](C)/C=C/C=C3\CO[C@@H]4[C@H](O)C(C)=C[C@@H](C(=O)O1)[C@]34O)O2` (tested in a mixture with another compound), the molecule was called inactive. With `Oc1ccc(Cl)cc1Cc1ccccc1`, the molecule was classed as inactive and the AC50 is 15.2 µM (active). For `ClC1C(Cl)C(Cl)C(Cl)C(Cl)C1Cl` (stereo not given), the outcome was inactive. As for `CCOc1nc(NC)nc(NC(=O)NS(=O)(=O)c2ccccc2C(=O)OC)n1`, the result was inactive. The same measure, in the same setting: for `CCOCN(C(=O)CCl)c1c(C)cccc1CC` the value was “inactive”; for `CC(C)OC(=O)Nc1cccc(Cl)c1`, “inactive”. Regarding `CC(C)N(C(=O)COc1nnc(C(F)(F)F)s1)c1ccc(F)cc1`, the call was inactive. The same measure, in the same setting: for `CCCN(CCC)c1c([N+](=O)[O-])cc(C(F)(F)F)cc1[N+](=O)[O-]` the value was “inactive”; for `Oc1cc(Cl)ccc1Oc1ccc(Cl)cc1Cl`, “inactive”. The same measure, in the same setting: to `CNC(=O)CSP(=S)(OC)OC` belongs “inactive”; to `CCC(C)(C)C(=O)OC1=C(c2ccc(Cl)cc2Cl)C(=O)OC12CCCCC2`, “inactive”. For `CCS(=O)(=O)c1cccnc1S(=O)(=O)NC(=O)Nc1nc(OC)cc(OC)n1`, the molecule was classed as inactive. For the molecule `COc1nn(CSP(=S)(OC)OC)c(=O)s1`, the call was inactive. Still for that read-out and setting: to `COC(=O)c1ccccc1S(=O)(=O)NC(=O)N(C)c1nc(C)nc(OC)n1` belongs “inactive”. With `O=C(Nc1ccccc1)Nc1cnns1`, the concentration at half-maximal activity (AC50) was 78.3 µM (active). For the molecule `COC(=O)c1ccccc1S(=O)(=O)NC(=O)Nc1nc(C)nc(OC)n1`, the molecule was classed as inactive.

Turning to `CCc1ccc(C(=O)NN(C(=O)c2cc(C)cc(C)c2)C(C)(C)C)cc1`, the molecule was classed as inactive. As to `CC(C)(C)C(O)C(Oc1ccc(Cl)cc1)n1cncn1` (stereo not given), the call was inactive.

In the case of `O=C(O)C(F)(F)C(F)(F)C(F)(F)C(F)(F)C(F)(F)C(F)(F)C(F)(F)F`, the outcome was inactive.

Take `COP(=O)(OC)OC=C(Cl)Cl`: the call was inactive. With `C#CCN1C(=O)COc2cc(F)c(N3C(=O)C4=C(CCCC4)C3=O)cc21`, the result was inactive. `N#Cc1c(Cl)c(Cl)c(Cl)c(C#N)c1Cl`: the molecule was called inactive. As to `COc1cc(OC)nc(NC(=O)NS(=O)(=O)c2cc(NC=O)ccc2C(=O)N(C)C)n1`, the result was inactive. Same read-out and setting: to `CCC(C)Nc1c([N+](=O)[O-])cc(C(C)(C)C)cc1[N+](=O)[O-]` (stereo not given) belongs “inactive”. Same read-out and setting: to `Cc1[nH]c(=O)n(C(C)(C)C)c(=O)c1Cl` belongs “inactive”.

As to `CNC(=O)/C=C(\C)OP(=O)(OC)OC`, the result was inactive. Turning to `COP(=S)(OC)Oc1ccc(SC)c(C)c1`, the molecule was called inactive. Still for that read-out and setting: for `O=[N+]([O-])c1c(Cl)c(Cl)c(Cl)c(Cl)c1Cl` the value was “inactive”; for `CNC(=O)Oc1ccccc1OC(C)C`, “inactive”; for `CCOC1Oc2ccc(OS(C)(=O)=O)cc2C1(C)C` (stereo not given), “inactive”. As to `O=C(O)COc1ccc(Cl)cc1Cl`, the outcome was inactive.
